# High-throughput results as filed in PubChem.
# Hits are enriched below; roughly 3.6% of the tested compounds scored in any of these assays.
# esBAF inh: SWI/SNF esBAF complex inhibition. AID 602393. mouse ES cells, Bmi1-luciferase knock-in reporter, 24 h; 100% = twice the neutral-well signal. reporter increase, % at 12.5 µM. 350,000 tested, 2% active; in the data active means activation above about 40%;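 further: 0% = median of the plate's neutral control wells and 100% = double that signal; a rise in the Bmi1 reporter signal indicates esBAF inhibition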
# Wnt bcat act: Wnt/beta-catenin pathway activation | Wnt/beta-catenin reporter cell assay, activator, plate reader | activation, % at 9.35 µM | 300,000 tested, 1.2% active | AID 743398; in the data active means activation above about 30%, passing the limit was not always enough;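 further: 0% = neutral control wells and 100% = positive control wells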
# A3G deaminase: blocks human APOBEC3G single-stranded DNA deamination; Q9HC16; recombinant A3G, ssDNA deamination FAM/TAMRA fluorescence; inhibition, % at 20 µM; 330,000 tested, 0.28% active; AID 493012;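 active means inhibition of at least 40% at 20 µM, with no more than 30% in the related APOBEC3A deaminase screen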;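 further: plate controls were DMSO wells with A3G for no effect and wells lacking A3G enzyme for full effect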
# MITF act: activators of MITF-driven TRPM1 promoter activity in SK-MEL-5 cells; SK-MEL-5 TRPM1-promoter luciferase, 24 h; % of positive control, neutral wells = 0; 300,000 tested, 0.75% active; activation, % at 12.5 µM; AID 588334;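 active means mean activation of at least 80% with every replicate also reaching 80%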;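 further: 0% = neutral control wells and 100% = parthenolide positive control wells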
# APOBEC3A inh: human APOBEC3A DNA deaminase inhibition. inhibition, % at 20 µM. recombinant A3A, FAM/TAMRA ssDNA deamination fluorescence. AID 493011. 330,000 tested, 0.41% active. P31941;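 active means at least 40% inhibition at 20 µM here, with at most 30% in a related deaminase screen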;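 further: plate controls were A3A with DMSO for no effect and wells lacking A3A enzyme for full effect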
# Target sequence (P31941 whole entry, looked up): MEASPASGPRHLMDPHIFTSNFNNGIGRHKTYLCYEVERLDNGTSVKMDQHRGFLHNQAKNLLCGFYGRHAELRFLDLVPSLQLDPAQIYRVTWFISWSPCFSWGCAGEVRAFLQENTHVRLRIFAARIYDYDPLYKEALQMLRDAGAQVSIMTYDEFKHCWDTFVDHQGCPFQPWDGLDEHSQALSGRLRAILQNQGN
# PHOSPHO1 inh: PHOSPHO1 (human) inhibition; recombinant PHOSPHO1, absorbance phosphatase assay; inhibition, % at 13.3 µM; 290,000 tested, 1.1% active; in the data active means inhibition above about 60%
# A3G conf: APOBEC3G (human) deaminase inhibition, confirmed; 890 tested, 72% active; shares compounds with A3G deaminase; inhibition, % at 20 µM; recombinant A3G ssDNA deaminase, UDG/FAM-TAMRA fluorescence;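 active means inhibition reaching a set limit in any replicate at 20 µM, the limit being 80% of the first screen's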
# UDG ctr A3G: inhibits E. coli UDG, flagging false APOBEC3G inhibitors; UDG counterscreen, FAM/TAMRA oligo fluorescence; shares compounds with A3G deaminase; 710 tested, under 10 active; inhibition, % at 20 µM;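 active means compounds giving 40% or more inhibition at 20 µM in any one of the three replicates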;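 further: plate controls were DMSO wells with UDG and oligo for no effect and DMSO wells lacking both for full effect; inhibitors lower the FAM signal released by uracil excision and alkaline cleavage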
# Target sequence (P12295 whole entry, looked up): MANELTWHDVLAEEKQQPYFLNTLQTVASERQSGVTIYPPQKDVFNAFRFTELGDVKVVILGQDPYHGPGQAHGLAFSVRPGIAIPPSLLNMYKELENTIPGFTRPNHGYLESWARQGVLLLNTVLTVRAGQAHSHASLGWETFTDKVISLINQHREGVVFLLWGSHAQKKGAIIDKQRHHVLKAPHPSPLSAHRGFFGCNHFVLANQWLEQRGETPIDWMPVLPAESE
# * = called active by the depositor; · = not tested or not shown.
SMILES,esBAF inh,Wnt bcat act,A3G deaminase,MITF act,APOBEC3A inh,PHOSPHO1 inh,A3G conf,UDG ctr A3G
CCCCC(=O)Nc1sc(C(=O)N(CC)CC)c(C)c1C(=O)OC,0.7,·,68.0*,9.6,1.9,-18.3,67.6*,1.8
CNc1n[nH]c(=S)s1,·,-0.3,66.6*,·,-4.5,52.5,76.4*,-6.0
C[C@H]1CN([C@@H](C)CO)C(=O)c2cc(C#CCc3ccccc3)cnc2O[C@@H]1CN(C)C(=O)C1CC1,-9.9,·,·,·,·,·,·,·
C(=N/N1CCN(c2ccccc2)CC1)/c1ccncc1,·,4.1,42.8*,11.1,-3.3,56.8,-6.6,-3.8
CC(Cc1c[nH]c2ccccc12)C(=O)O (stereo not drawn),-6.7,-0.9,40.2*,·,4.1,-9.0,44.7*,·
Nc1ccccc1SSc1ccccc1N,20.7,5.9,81.8*,5.6,1.0,-74.0,63.2*,1.2
COc1ccc(N(CC(=O)N2CCCCCC2)S(C)(=O)=O)cc1Cl,-3.6,-2.3,-3.5,·,-2.4,30.2,·,·
C[C@@H]1CN([C@H](C)CO)C(=O)c2cc(C#CC3(O)CCCC3)cnc2O[C@@H]1CN(C)C(=O)Cc1ccccc1,-2.1,·,·,·,·,·,·,·
CC(C(Sc1ccccc1N)c1ccccc1)[N+](=O)[O-] (stereo not drawn),·,-0.5,64.9*,·,0.8,52.9,26.2*,-1.7
CCCNC(=O)N[C@@H]1CC[C@H](CCn2cc(-c3cccc(F)c3)nn2)O[C@@H]1CO,-0.7,·,·,·,·,·,·,·
CCCC#Cc1ccc2c(c1)O[C@H](CN(C)C(=O)C1CCC1)[C@@H](C)CN([C@@H](C)CO)S2(=O)=O,7.7,·,·,·,·,·,·,·
CCOC(=O)c1c(NC(=O)c2ccccc2Br)sc2c1CCc1ccccc1-2,-8.2,-0.1,46.1*,-11.8,3.2,70.8*,33.1*,-3.6
COc1ccc(CC(=S)N2CCOCC2)cc1,-44.0,2.3,44.7*,-10.5,2.3,72.8*,41.5*,-2.4
CC1(C)Cc2ccccc2-c2n[nH]c(=S)n21,-3.5,-0.8,56.1*,3.9,-7.7,95.8*,90.2*,-4.4
CCn1c(N)c(C(=O)NCC2CCCO2)sc1=S (stereo not drawn),2.6,-1.1,40.0*,-3.4,-13.0,100.2*,67.3*,1.4
Oc1cc2c(cc1O)C1c3ccc(O)c(O)c3OCC1(O)C2 (stereo not drawn),-4.1,-6.9,61.3*,-3.5,1.7,43.7,69.4*,·
O=c1c2cccc(Cl)c2nc2n1Cc1ccccc1-2,·,39.1*,59.5*,·,2.8,81.3*,55.2*,-1.3
CCN(CC)c1nc(C)c2c(c1C#N)CC(C)(C)OC2,·,·,-2.1,-3.5,2.8,15.2,·,·
C[C@@H]1CN([C@@H](C)CO)C(=O)Cc2cc(NS(=O)(=O)c3ccccc3)ccc2O[C@@H]1CN(C)C(=O)Nc1ccc(C(F)(F)F)cc1,-5.4,·,·,·,·,·,·,·
Cc1ccc2cc3cc(C(=O)N4CC(C)CC(C)C4)oc3nc2c1 (stereo not drawn),-15.3,21.1,-2.3,66.8,-2.3,5.1,·,·
Cc1cccc(C(=O)OCC(=O)N2CCN(C(=O)c3ccco3)CC2)c1O,-0.2,0.7,-6.2,9.3,-2.1,·,·,·
C[C@@H]1CN([C@@H](C)CO)C(=O)Cc2cc(NS(=O)(=O)c3cccs3)ccc2O[C@H]1CN(C)CC1CC1,-4.9,·,·,·,·,·,·,·
Cc1cc(C)c(NC(=O)CN)c(C)c1,·,-2.1,-1.7,-3.9,6.7,34.2,·,·
Cc1ccc(Cl)cc1Nc1nc(-c2sc(NC(=O)c3ccccc3)nc2C)cs1,·,·,-11.8,·,-8.8,-10.0,·,·
C[C@H](CO)N1C[C@H](C)[C@H](CN(C)C(=O)Nc2cccc3ccccc23)Oc2ccc(NC(=O)Cc3ccccc3)cc2C1=O,0.8,·,·,·,·,·,·,·
COCC(=O)Nc1ccc2c(c1)[C@@H]1C[C@@H](CC(=O)NCc3cccc(F)c3)O[C@@H](CO)[C@@H]1O2,3.0,·,·,·,·,·,·,·
O=C(CN(CC(=O)N1CCOCC1)S(=O)(=O)c1ccc(Br)s1)N1CCOCC1,-6.1,·,46.3*,6.8,-1.1,·,58.3*,-1.8
O=C(CCN1C(=O)/C(=C/c2ccc(Cl)cc2)SC1=S)Nc1ccc(C(=O)O)cc1,8.5,-0.9,40.1*,-0.2,-4.0,·,-5.5,-3.2
